# Several values for one entry are separate records, joined by “and”; a condition that tells them apart may be missing. Identical values can stand only once. Inconclusive results are not listed. A call without a number means that no potency is given here. Some compounds were tested as several samples or in several runs, with calls that do not always agree. Activity calls are given as the source filed them. Unless noted, the call rests on the fitted dose curve; in most records, active means well fitted curve in the direction sought with a large enough effect in the repeat runs; inconclusive means weak or mixed curves; inactive means no such curve, though single readings can be large; an effect the other way counts as inactive or inconclusive.
# Assays:
# [1] = A CellTox Green Cytotoxicity Assay to monitor cytotoxicity in HepG2 cells - 8 hour (AID 1224890); settings: CellTox Green fluorescence; series mostly up to 76.8 µM; further: nearly all actives have a fitted effect of over 45% in size; further: potency means the concentration at half of the fitted maximal effect
# Method in brief: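 Fluorescent DNA-binding dye, 600 HepG2 cells/well, 5 h preincubation then compound in DMSO; same plates read at 0–40 h, 37 C.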
# [2] = qHTS assay to identify small molecule antagonists of the estrogen receptor alpha (ER-alpha) signaling pathway using the BG1 cell line in the presence of 0.1 nM 17-beta-estradiol - cell viability counter screen (AID 1259241); settings: VM7Luc4E2 (BG1) viability, CellTiter-Fluor protease, 22 h, 0.1 nM estradiol agonist added; series mostly up to 92.4 µM; further: nearly all actives have a fitted effect of over 40% in size
# Method in brief: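 Following 5 days in phenol red-free medium with charcoal-stripped serum, VM7Luc4E2 cells received test compounds alongside 0.1 nM 17beta-estradiol (final) at 37C for 22 hr. Live cells were then quantified via protease-substrate fluorescence.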
# [3] = qHTS assay to identify small molecule antagonists of the androgen receptor (AR) signaling pathway using the MDA cell line in the presence of 0.5 nM R1881 - cell viability counter screen (AID 1259242); settings: MDA-kb2 viability, CellTiter-Fluor protease fluorescence, 16 h; series mostly up to 92.4 µM; further: nearly all actives have a fitted effect of over 45% in size
# Method in brief: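 Human breast carcinoma MDA-kb2 cells, cultured without CO2, receive compounds alongside 0.5 nM (final) R1881 agonist. After 16 hr at 37C, viability is taken as live-cell protease signal.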
# [4] = target: Estrogen receptor (Homo sapiens) (UniProt P03372); assay: qHTS assay to identify small molecule antagonists of the estrogen receptor alpha (ER-alpha) signaling pathway using the BG1 cell line in the presence of 0.1 nM 17-beta-estradiol (AID 1259244); settings: VM7Luc4E2 (BG1) ERE-luciferase, antagonist mode, 0.1 nM E2, 22 h; series mostly up to 92.4 µM; further: nearly all actives have a fitted effect of over 50% in size
# Estrogen receptor (Homo sapiens), sequence (P03372 whole entry, looked up): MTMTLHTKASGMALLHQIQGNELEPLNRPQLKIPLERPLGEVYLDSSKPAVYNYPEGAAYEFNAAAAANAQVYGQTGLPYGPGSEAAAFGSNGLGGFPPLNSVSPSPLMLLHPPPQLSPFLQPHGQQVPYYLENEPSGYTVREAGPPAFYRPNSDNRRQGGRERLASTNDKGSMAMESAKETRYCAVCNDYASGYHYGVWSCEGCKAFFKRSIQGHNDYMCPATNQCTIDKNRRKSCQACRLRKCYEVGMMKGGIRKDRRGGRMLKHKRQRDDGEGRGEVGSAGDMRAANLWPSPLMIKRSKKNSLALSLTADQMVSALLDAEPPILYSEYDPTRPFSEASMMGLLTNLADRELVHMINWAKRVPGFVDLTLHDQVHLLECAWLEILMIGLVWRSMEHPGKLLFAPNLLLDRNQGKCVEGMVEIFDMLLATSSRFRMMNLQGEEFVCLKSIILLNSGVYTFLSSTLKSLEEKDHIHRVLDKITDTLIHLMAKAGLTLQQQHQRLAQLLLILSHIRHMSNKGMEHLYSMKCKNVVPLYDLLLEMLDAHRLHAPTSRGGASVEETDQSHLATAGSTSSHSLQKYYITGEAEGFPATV
# Method in brief: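 Seeding of stripped-serum-adapted VM7Luc4E2 cells, 24 h attachment, compound transfer, then 0.1 nM final 17beta-estradiol; after 22 h incubation, ONE-Glo reagent and luminescence reading.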
# [5] = qHTS assay to identify small molecule phospholipidosis (PLD) inducers (AID 1259344; active means well fitted curve in the direction sought with a large enough effect; an effect the other way counts as inactive or inconclusive); settings: HepG2 phospholipidosis, LipidTOX Red imaging, 24 h; series mostly up to 38.3 µM
# Method in brief: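 Image-based: LipidTOX Red pit count/intensity per well and per cell; HepG2, 24 h compound at 37 C, PFA fixation, Hoechst counterstain.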
# [6] = qHTS assay to identify small molecule HDAC inhibitors (AID 1259364); settings: HCT-116 HDAC-Glo I/II luminescence, 2 h; series mostly up to 92.4 µM;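 further: wild-type HCT-116 cells with endogenous class I/II HDAC activity; top concentration of the series differs between compounds; nearly all actives have a fitted effect of over 45% in size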
# Method in brief: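 After a 2 hr compound incubation (37C, 5% CO2), HCT-116 cells seeded at 1,500/well the day before received HDAC-Glo reagent; signal read as luminescence after 30 min at room temperature.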
# [7] = qHTS assay to identify small molecule HDAC inhibitors - cell viability counter screen (AID 1259365); settings: HCT-116 viability, CellTiter-Glo ATP luminescence, 2 h; series mostly up to 92.4 µM; further: nearly all actives have a fitted effect of over 50% in size
# Method in brief: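 HCT-116 wild-type, overnight attachment; 2hr drug exposure, 37C; CellTiter-Glo luminescent ATP readout after 30min RT.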
# [8] = qHTS assay to identify small molecule agonists of the sonic hedgehog signaling (Shh) pathway - cell viability counter screen (AID 1259366); settings: NIH/3T3 Gli1-Luc viability, CellTiter-Fluor, 24 h; series mostly up to 92.4 µM; further: nearly all actives have a fitted effect of over 50% in size
# Method in brief: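 Compounds in DMSO were pin-transferred onto 3T3 Gli1-Luc cells that had settled 4hr; plates then stood 24hr at 37C and 5% CO2. One hour before the end, CellTiter-Fluor was added and fluorescence recorded.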
# [9] = qHTS assay to identify small molecule antagonists of the sonic hedgehog signaling (Shh) pathway - cell viability counter screen (AID 1259367); settings: NIH/3T3 Gli1-Luc viability, CellTiter-Fluor, 24 h; series mostly up to 92.4 µM; further: nearly all actives have a fitted effect of over 55% in size
# Method in brief: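 Tox21 library chemicals were tested on a Gli1-Luc NIH/3T3 clone (2,000 cells/well) stimulated by conditioned medium; viability was quantified as fluorescence from CellTiter-Fluor reagent added at 23 hr.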
# [10] = qHTS assay to identify small molecule agonists of the sonic hedgehog signaling (Shh) pathway (AID 1259368; calls by dose curve;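 further: NIH/3T3-derived 3T3Gli1-Luc cells carrying a stable Gli1-driven firefly luciferase reporter; nearly all actives have a fitted effect of over 15% in size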); settings: NIH/3T3 Gli1-Luc reporter, luciferase, 24 h, stronger effect = higher value; series mostly up to 92.4 µM
# Method in brief: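 Stable NIH/3T3 Gli1-Luc reporter clone; 24 hr cpd exposure after a 4 hr settling period; luminescence endpoint.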
# [11] = qHTS assay to identify small molecule antagonists of the sonic hedgehog signaling (Shh) pathway (AID 1259369; calls by dose curve; further: nearly all actives have a fitted effect of over 45% in size; further: potency means the concentration at half of the fitted maximal effect); settings: NIH/3T3 Gli1-Luc reporter, Shh antagonist, luminescence 24 h; series mostly up to 92.4 µM
# Method in brief: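 Gli1 transcriptional reporter (firefly Luc) in NIH/3T3 background, conditioned-medium activated. 24hr exposure, luminescence endpoint.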
# [12] = target: Estrogen receptor beta (Homo sapiens) (UniProt Q92731); assay: qHTS assay to identify small molecule agonists of the estrogen receptor beta (ER-beta) signaling pathway (AID 1259377; active means well fitted activation curve with a large enough effect in the signal ratio in the repeat runs, not every such curve was filed as active; the % refers to the signal ratio); settings: ER-beta-UAS-bla HEK293T, beta-lactamase FRET ratio, 16 h; series mostly up to 92.4 µM
# Estrogen receptor beta (Homo sapiens), sequence (Q92731 whole entry, looked up): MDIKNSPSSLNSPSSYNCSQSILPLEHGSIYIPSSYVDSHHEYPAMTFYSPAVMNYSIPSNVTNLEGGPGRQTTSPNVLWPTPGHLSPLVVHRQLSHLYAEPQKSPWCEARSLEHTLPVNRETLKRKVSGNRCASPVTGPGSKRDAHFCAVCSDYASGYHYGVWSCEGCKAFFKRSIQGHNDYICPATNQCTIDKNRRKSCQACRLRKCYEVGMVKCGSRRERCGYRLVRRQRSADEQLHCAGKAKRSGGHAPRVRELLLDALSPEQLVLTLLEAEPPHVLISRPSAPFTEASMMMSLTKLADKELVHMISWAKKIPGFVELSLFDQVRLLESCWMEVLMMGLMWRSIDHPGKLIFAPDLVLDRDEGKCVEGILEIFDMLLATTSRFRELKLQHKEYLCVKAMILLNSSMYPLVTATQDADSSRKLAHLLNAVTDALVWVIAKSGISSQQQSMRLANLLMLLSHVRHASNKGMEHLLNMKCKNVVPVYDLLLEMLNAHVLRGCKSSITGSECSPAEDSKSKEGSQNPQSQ
# Method in brief: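 qHTS in ER-beta-UAS-bla HEK293T cells: 6 hr settling, then 16 hr compound at 37C, then LiveBLAzer substrate 2 h at RT before fluorescence reading.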
# [13] = qHTS assay to identify small molecule agonists of the androgen receptor (AR) signaling pathway in the presence of an antagonist - cell viability counter screen (AID 1259379); settings: MDA-kb2 viability, CellTiter-Fluor, 16 h; series mostly up to 92.4 µM; further: nearly all actives have a fitted effect of over 25% in size; further: potency means the concentration at half of the fitted maximal effect
# Method in brief: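 Counter screen for cell viability run in parallel with the AR agonist-mode luciferase assay. MDA-kb2 cells were co-treated with nilutamide (3.0uM final) and compounds, then incubated 16 hr at 37C, and CellTiter-Fluor fluorescence was measured.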
# [14] = qHTS assay to identify small molecule agonists of the estrogen receptor beta (ER-beta) signaling pathway - cell viability counter screen (AID 1259380); settings: ER-beta-bla HEK293T viability, CellTiter-Glo luminescence, 16 h; series mostly up to 92.4 µM; further: nearly all actives have a fitted effect of over 30% in size; further: potency means the concentration at half of the fitted maximal effect
# Method in brief: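 In this qHTS counter screen, HEK293T cells carrying an ER-beta/UAS beta-lactamase reporter, grown in 2% charcoal-stripped FBS, received compound for 16 hr; ATP-based CellTiter-Glo luminescence was then read after 30 min at room temperature.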
# [15] = target: Estrogen receptor (Homo sapiens) (UniProt P03372); assay: qHTS assay to identify small molecule agonists of the estrogen receptor alpha (ER-alpha) signaling pathway in the presence of an antagonist (AID 1259383; calls by dose curve; further: top concentration of the series differs between compounds; nearly all actives have a fitted effect of over 15% in size); settings: VM7Luc4E2 cells, ERE-luciferase, +ICI-182,780, 22 h; series mostly up to 92.4 µM
# Method in brief: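 ER-alpha agonism measured under antagonist challenge: 10.0nM ICI-182,780 (final) plus compound, 15 concentrations, 22hr, VM7Luc4E2 ERE-luciferase cells. Read by luminescence.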
# [16] = qHTS assay to identify small molecule agonists or antagonists of the thyroid stimulating hormone receptor (TSHR) signaling pathway - wild type cell line counter screen (AID 1259384; calls by dose curve); settings: HEK293 wild type, cAMP HTRF counter-screen, stronger effect = higher value; series mostly up to 92.4 µM
# Method in brief: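 Wild-type Hek293 cells, 800/well, 18 h at 37C, then compound with Ro20-1724 for 30 min RT. cAMP by HTRF (cAMP-d2/anti-cAMP cryptate), 1 h RT, fluorescence read. 15 concentrations, triplicates.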
# [17] = target: Androgen receptor (Homo sapiens) (UniProt P10275); assay: qHTS assay to identify small molecule antagonists of the androgen receptor (AR) signaling pathway using the MDA cell line in the presence of 0.5 nM R1881 (AID 1259243); settings: MDA-kb2 MMTV-luciferase, R1881 0.5 nM, 16 h; series mostly up to 92.4 µM; further: nearly all actives have a fitted effect of over 50% in size
# Androgen receptor (Homo sapiens), sequence (P10275 whole entry, looked up): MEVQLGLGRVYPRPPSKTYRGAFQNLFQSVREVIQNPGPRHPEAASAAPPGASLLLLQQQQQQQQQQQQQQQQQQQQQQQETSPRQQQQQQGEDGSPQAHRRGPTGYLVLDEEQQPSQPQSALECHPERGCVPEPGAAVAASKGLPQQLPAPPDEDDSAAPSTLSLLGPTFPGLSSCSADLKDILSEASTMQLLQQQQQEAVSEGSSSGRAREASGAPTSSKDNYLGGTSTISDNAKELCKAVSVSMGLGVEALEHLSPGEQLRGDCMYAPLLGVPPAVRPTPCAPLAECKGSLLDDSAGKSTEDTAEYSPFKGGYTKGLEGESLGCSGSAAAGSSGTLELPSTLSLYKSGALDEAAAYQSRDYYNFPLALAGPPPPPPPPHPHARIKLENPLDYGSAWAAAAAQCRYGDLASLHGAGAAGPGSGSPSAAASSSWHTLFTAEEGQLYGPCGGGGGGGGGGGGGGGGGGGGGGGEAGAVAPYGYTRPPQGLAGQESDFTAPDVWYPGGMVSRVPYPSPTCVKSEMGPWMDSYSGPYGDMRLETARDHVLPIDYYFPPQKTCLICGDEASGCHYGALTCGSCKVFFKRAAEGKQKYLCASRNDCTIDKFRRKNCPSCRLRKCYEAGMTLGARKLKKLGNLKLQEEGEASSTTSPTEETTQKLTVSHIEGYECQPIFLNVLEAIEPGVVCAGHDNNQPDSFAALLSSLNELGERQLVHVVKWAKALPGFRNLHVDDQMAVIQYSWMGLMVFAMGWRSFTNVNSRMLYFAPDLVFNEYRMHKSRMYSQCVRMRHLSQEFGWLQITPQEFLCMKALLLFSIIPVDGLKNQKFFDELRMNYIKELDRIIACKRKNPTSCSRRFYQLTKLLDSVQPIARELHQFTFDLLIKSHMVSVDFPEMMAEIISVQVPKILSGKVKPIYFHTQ
# Method in brief: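 Cells: MDA-kb2 (MMTV-luc). Stimulus: 0.5 nM R1881. Time: 16 hr, 37C, no CO2. Detection: ONE-Glo luminescence after 30 min at RT.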
# [18] = target: Estrogen receptor beta (Homo sapiens) (UniProt Q92731); assay: qHTS assay to identify small molecule antagonists of the estrogen receptor beta (ER-beta) signaling pathway (AID 1259378; active means well fitted inhibition curve with a large enough effect in the signal ratio in the repeat runs, not every such curve was filed as active; the % refers to the signal ratio); settings: ER-beta-UAS-bla HEK293T, beta-lactamase FRET ratio, 16 h; series mostly up to 92.4 µM
# Method in brief: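 ER-beta-UAS-bla HEK293T cells in 2% charcoal-stripped FBS medium treated with compound plus 1nM final 17-beta-estradiol for 16 hr at 37C. Beta-lactamase reporter read by FRET substrate fluorescence after 2 hours at room temperature.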
# [19] = target: Androgen receptor (Homo sapiens) (UniProt P10275); assay: qHTS assay to identify small molecule agonists of the androgen receptor (AR) signaling pathway in the presence of an antagonist (AID 1259381; calls by dose curve; further: nearly all actives have a fitted effect of over 15% in size); settings: MDA-kb2 MMTV-luciferase, AR agonist + nilutamide, 16 h; series mostly up to 92.4 µM
# Method in brief: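 AR antagonist background: nilutamide 3.0uM final. Cell line: MDA-kb2, MMTV-driven luciferase, responsive to both AR and GR. Exposure 16hr, 37C, no CO2; ONE-Glo luminescence.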
# [20] = qHTS assay to identify small molecule antagonists of the estrogen receptor beta (ER-beta) signaling pathway - cell viability counter screen (AID 1259382); settings: ER-beta-UAS-bla HEK293T viability, CellTiter-Glo luminescence, 16 h; series mostly up to 92.4 µM; further: nearly all actives have a fitted effect of over 55% in size
# Method in brief: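 HEK293T ER-beta-UAS-bla, 2% charcoal-stripped FBS; compounds + 1nM E2 16 hr 37C; CellTiter-Glo luminescence, 30 min RT.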
SMILES,Potency [1],Potency [2],Potency [3],Potency [4],outcome [5],Potency [6],outcome [7],Potency [8],Potency [9],outcome [10],Potency [11],Potency [12],Potency [13],Potency [14],Potency [15],outcome [16],outcome [17],Potency [18],Potency [19],Potency [20]
S=c1nc[nH]c2nc[nH]c12,inactive,inactive,inactive,inactive,inactive,inactive,inactive,inactive,inactive,inactive,inactive,inactive,inactive,7.51 µM (active) and 3.35 µM (active),inactive,inactive,,,,
O=Nc1ccc(O)cc1,inactive,inactive,inactive,inactive,,inactive,inactive,inactive,inactive,inactive,inactive,inactive,47.4 µM (active) and inactive,inactive,inactive,inactive,inactive,inactive,inactive,inactive
CCOC(=O)[C@H](CCc1ccccc1)N[C@@H](C)C(=O)N1Cc2ccccc2C[C@H]1C(=O)O,inactive,inactive,inactive,inactive,inactive,inactive,inactive,inactive,,inactive,inactive and 16.8 µM (active),inactive,inactive,inactive,inactive,,,inactive,,inactive
C=CC(=O)OCCCCCCCC(C)C,inactive,inactive,inactive,inactive,,inactive,inactive,,inactive,inactive,inactive,inactive,inactive,inactive,inactive,inactive,inactive,inactive,inactive,inactive
Clc1cc(Cl)c(Cl)cc1Cl,inactive,inactive,inactive,inactive,,inactive,inactive,inactive,inactive,inactive,inactive,inactive,inactive,inactive,inactive,,,inactive,,inactive
Cc1ccc(C)c(C)c1,inactive,inactive,inactive,inactive,,inactive,inactive,inactive,inactive,inactive,inactive,inactive,inactive,inactive,inactive,inactive,inactive,inactive,inactive,inactive
NC(=O)/N=N/C(N)=O,inactive,inactive,inactive,inactive,,inactive,inactive,,inactive,inactive,inactive,inactive,inactive,inactive,inactive,,,inactive,,inactive
NCc1cccc(CN)c1,inactive,inactive,inactive,inactive,,inactive,inactive,inactive,inactive,inactive,inactive,inactive,,inactive,inactive,inactive,,inactive,,inactive
O=C(Cl)c1c(Cl)c(Cl)c(C(=O)Cl)c(Cl)c1Cl,inactive,inactive,inactive,inactive,,inactive,inactive,inactive,inactive,inactive,inactive,inactive,inactive,inactive,inactive,,,inactive,,inactive
CC(C)(CO)COC(=O)C(C)(C)CO,inactive,inactive,inactive,inactive,,inactive,inactive,inactive,inactive,inactive,inactive,inactive,inactive,inactive,inactive,inactive,inactive,inactive,inactive,inactive
CCCCC(CC)COC(=O)/C=C\C(=O)OCC(CC)CCCC (stereo not drawn),inactive,inactive,inactive,,,inactive,inactive,inactive,inactive,inactive,inactive,inactive,inactive,inactive,,inactive,inactive,inactive,inactive,inactive
OC[C@@H](O)[C@H](O)[C@H](O)[C@@H](O)CO,inactive,inactive,inactive,inactive,inactive,inactive,inactive,inactive,inactive,inactive,inactive,,inactive,inactive,inactive,inactive,,,,inactive
CC1(C)O[C@@H]2C[C@H]3[C@@H]4C[C@H](F)C5=CC(=O)CC[C@]5(C)[C@H]4[C@@H](O)C[C@]3(C)[C@]2(C(=O)CO)O1,49 µM (active) and inactive,inactive,inactive,inactive,inactive,inactive,inactive,inactive,inactive,inactive,inactive,inactive,inactive,inactive,inactive,inactive,,inactive,,inactive
NCCNCCNCCNCCN,inactive,inactive,inactive,,inactive,inactive,inactive,inactive,inactive,inactive,inactive,inactive,inactive,inactive,,inactive,inactive,inactive,inactive,inactive
CCCCC(CC)C(=O)OCCOCCOCCOC(=O)C(CC)CCCC (stereo not drawn),inactive,inactive,inactive,inactive,,inactive,inactive,inactive,inactive,inactive,inactive,inactive,inactive,inactive,inactive,inactive,inactive,inactive,inactive,inactive

# — PubChem BioAssay (Tox21)
